G9a block = G9a (human) methyltransferase inhibition; 8.8% of 350,000 active; G9a H3K9 monomethylation, AlphaScreen, 2 h; Potency, µM (titrated, usually from 102 µM), without a hit: at the highest dose activity, negative = inhibition, usual class: inhibitors; AID 504332; also: potency is read from the fitted curve at half-maximal effect; nearly all actives have a fitted effect of over 75% in size
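Chemiluminescent proximity detection of H3K9 monomethylation, read after 10 min bead incubation in the dark. Reaction: 20 nM G9a, 500 nM biotin-H3K9 peptide, 20 uM SAM cofactor, 2 h, room temperature, following 15 min enzyme-compound preincubation.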
CCT modulator = cytosolic chaperonin activity modulation; purified chaperonin ATPase assay, HTRF ADP detection, 30 min; activity change, % (test concentration not listed), hits read low; 0.3% of 360,000 active; AID 651819; in the data active = activity change below about -30%
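TRiC (40 or 20 nM final, by batch activity) in 30 mM Tris pH 7.4, 100 mM KCl, 5 mM MgCl2, 1 mM DTT was treated with compound at 76 uM single dose, then 10 uM ATP, 30 min at 37 °C. ADP was read by HTRF Transcreener.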
PLK1 PBD block = PLK1 (human) polo-box domain binding inhibition; P53350; Plk1 PBD binding of FITC phosphopeptide, fluorescence polarization; Potency, µM, for the others: max response, negative = inhibition, usual class: inhibitors; 2.8% of 360,000 active; also: potency is read from the fitted curve at half-maximal effect; series mostly up to about 57 µM; nearly all actives have a fitted effect of over 65% in size
Target sequence (P53350 whole entry, looked up, the tested form may be a part): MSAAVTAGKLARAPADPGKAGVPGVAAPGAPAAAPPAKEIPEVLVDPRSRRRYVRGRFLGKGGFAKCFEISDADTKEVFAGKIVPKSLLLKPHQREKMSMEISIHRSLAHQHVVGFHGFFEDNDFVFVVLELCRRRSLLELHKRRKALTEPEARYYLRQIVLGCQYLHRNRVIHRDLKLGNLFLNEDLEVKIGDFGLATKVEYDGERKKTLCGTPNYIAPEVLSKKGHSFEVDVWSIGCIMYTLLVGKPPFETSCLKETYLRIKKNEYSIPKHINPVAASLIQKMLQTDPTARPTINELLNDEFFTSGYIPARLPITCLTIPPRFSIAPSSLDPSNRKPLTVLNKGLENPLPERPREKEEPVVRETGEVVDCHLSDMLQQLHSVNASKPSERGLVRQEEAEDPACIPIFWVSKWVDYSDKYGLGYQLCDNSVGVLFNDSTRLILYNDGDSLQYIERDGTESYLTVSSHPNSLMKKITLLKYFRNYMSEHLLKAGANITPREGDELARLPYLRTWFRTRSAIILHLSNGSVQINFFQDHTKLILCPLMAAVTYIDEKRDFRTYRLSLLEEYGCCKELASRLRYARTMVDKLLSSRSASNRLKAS
Sfp PPTase inh = blocks B. subtilis Sfp PPTase activity; Q9F4F7; Potency, µM, inactives show largest response in the series, negative = inhibition, usual class: inhibitors; 3.5% of 310,000 active; AID 1490; Biochemical Sfp PPTase activity, qHTS;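 also: the enzyme is Sfp with the accession as filed and its product quenches rhodamine fluorescence; potency is read from the fitted curve at half-maximal effect; 0% = enzyme reaction without inhibitor and -100% = no enzyme wells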
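Step 1, compound plus 15 nM Sfp-PPTase, 15 min, room temperature. Step 2, add rhodamine-CoA (5 uM) and BHQ-2-YbbR (12.5 uM). Step 3, read 525/598 nm fluorescence at 0 and 30 min.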
MmCpn inh = blocks the Methanococcus maripaludis chaperonin Mm-Cpn; purified Mm-Cpn ATPase, ADP Transcreener TR-FRET; 0.031% of 330,000 active; Potency, µM (highest dose often 76.9 µM), for the others: at the top dose activity, negative = inhibition, usual class: inhibitors; also: potency is read from the fitted curve at half-maximal effect; nearly all actives have a fitted effect of over 80% in size
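25 nM Mm-CPN + cpd, 10 min 37°C; + 10 uM ATP, 30 min 37°C; buffer 30 mM Tris pH 7.4, 100 mM KCl, 5 mM MgCl2, 1 mM DTT; Transcreener ADP HTRF detection 30 min RT.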
VDR inhibitor = inhibitors of human vitamin D receptor | P11473 | VDR-SRC2-3 peptide fluorescence polarization, 2 h | Potency, µM, inactives show max response, negative = inhibition, hits mostly inhibitors | 0.93% of 400,000 active; also: potency is read from the fitted curve at half-maximal effect
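After 23 nl compound addition and a short centrifugation, plates sat for 2 hours at ambient temperature; polarization of fluorescence then indicated loss of VDR binding to peptide SRC2-3.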
The depositor's hits bear a star; ? = inconclusive; . = no result shown; [ ] = another dose, or the depositor's remark. Most compounds without a hit are left out; they make up all but 10% or so of the library. Unless noted, calls follow the shape of the dose curve; as a rule, active = well fitted curve in the direction sought with a large enough effect; inconclusive = small, poorly fitted or top-dose-only effect, or another doubt; inactive = no such curve, though single readings can be large; an effect the other way counts as inactive or inconclusive. Unless noted, % is scaled to controls: 0 for no effect and ±100 for the full control effect.

SMILES | G9a block | CCT modulator | PLK1 PBD block | Sfp PPTase inh | MmCpn inh | VDR inhibitor
CCOC(=O)c1c(Nc2ccc(F)cc2)nnc(-c2ccccc2)c1-c1ccccc1 | ? | . | . | . | . | -23%
Cc1c(O)nc(SC2CC(=O)N(c3ccccc3)C2=O)[nH]c1=O (stereo unspecified) | ? | -1 | -6% | 79µM* | . | 7%
CCCCCCc1cc2cc(-c3cn4c(n3)sc3cc(OC)ccc34)c(=O)oc2cc1O | -17%[59 µM] | . | . | . | . | 21%
O=C(CN1CCN(c2ccc(F)cc2)CC1)c1ccc(O)cc1O | 79µM* | -2 | -17% | -2% | 0% | -15%
CCOC(=O)C1=C(CSc2nc3c(cc2C#N)CN(C)CC3)OC(N)=C(C#N)C1c1ccc(Cl)cc1 (stereo unspecified) | . | 1 | ? | -31% | -6% | 7%
COc1ccc(-c2nn3c(C4CCCCC4)nnc3s2)cc1OC | 10µM* | 0 | 21µM* | ? | 0% | ?
O=S(=O)(Nc1ccc(-c2ccc(N3CCCCCC3)nn2)cc1)c1ccc(C(F)(F)F)cc1 | 9%[59 µM] | . | . | . | . | -8%
OCC1OC(Oc2cccc3ccccc23)C(O)C(O)C1O (stereo unspecified) | 13% | -2 | -1% | 11% | -1% | 4%
CC(=O)Nc1cc(-c2cccc(C(=O)NCCN(C)C)c2)cn2c(-c3ccccc3)cnc12 | . | -38* | -13% | . | . | .
CNc1nc(C(=O)O)nc(N2CCOCC2)n1 | 5.6µM* | -1 | 0% | 56µM* | -1% | -13%
CCOc1ccc(C(=O)NCC(C)C)cc1 | 0.89µM* | -1 | -2% | 1% | . | -1%
CCN(CC)S(=O)(=O)c1ccc2c(c1)N(CC(=O)NCCCN1CCN(c3cc(C)ccc3C)CC1)C(=O)CO2 | 1%[59 µM] | . | . | . | . | 11%
CN(C)CCCCOc1cccc(Br)c1 | 3.5µM* | 2 | 2% | 56µM* | -1% | 3%
ON1C(c2ccc(Cl)cc2Cl)N(O)[C@H]2CCCC[C@H]21 (stereo partly specified) | 50µM* | -1 | -8% | -22% | -1% | 4%
CC1=CC2=NC(=O)CC(C)(C(=O)N(CC(=O)NC3CCCC3)c3cc(C)cc(C)c3)N2C=C1 (stereo unspecified) | -8% | 1 | 27µM* | 2% | -7% | ?
O=C(c1ccncc1)N(c1ccc2oc3c(c2c1)CCCC3)S(=O)(=O)c1cccc([N+](=O)[O-])c1 | 3.5µM* | 2 | -11% | -8% | 1% | -11%
COc1ccc2nc(NC(=O)CSc3nccc(C)n3)sc2c1 | 34%[12.7 µM] | 0 | -6% | 0% | 0% | 5%
Cc1cccnc1Nc1nc(-c2ccccc2)cs1 | 40µM* | -3 | -12% | 50µM* | -3% | -27%
CCN(CC)CCN(C(=O)c1ccc2c(c1)OCCO2)c1nc2cc(C)cc(C)c2s1 | . | 2 | -5% | ? | 1% | 17%
COc1cc(NC(=O)c2ccc3c(Cl)c4c(nc3c2)CCC4)cc(OC)c1OC | 28µM* | . | . | . | . | -2%
COc1ccc(Cl)cc1NC(=O)C/C(C)=N/NC(=O)CCc1ccccc1 | 25% | -3 | -8% | 19% | 2% | -8%
CCc1ccc2oc(C(=O)Nc3nc(-c4ccccc4)ns3)c(C)c2c1 | -2%[59 µM] | . | . | . | . | -1%
CCOC(=O)c1ccccc1NC(=O)Cn1c(=O)n(CCC(=O)N2CCc3ccccc3C2)c(=O)c2ccccc21 | -19%[59 µM] | . | . | . | . | 17%
Cc1ccc(NC(=O)c2cnc3cc(C)ccn3c2=O)c(C)c1 | 0%[59 µM] | . | . | . | . | 1%
CC(OC(=O)CCN=C1NS(=O)(=O)c2ccccc21)C(=O)N(C)c1ccccc1 (stereo unspecified) | 0% | -4 | -3% | . | 0% | -6%
Cc1nn(C(C)C(=O)NCCCN2CCCCCC2)c(=O)c2c1sc1ccccc12 (stereo unspecified) | 50µM* | 1 | 27µM* | 1% | 0% | -20%
CCOC(=O)c1nc(NCc2ccc(Cl)cc2)c2c(C)noc2n1 | -3%[59 µM] | . | . | . | . | -4%
COCCNCC(=O)Nc1ccccc1Sc1ccccc1 | 10µM* | 0 | -12% | 56µM* | 0% | -8%
